The record followed here is PubChem BioAssay (NCI).

Common to all, as to assay: NCI-60 one-dose screen, 48 h (100 = growth as untreated, 0 = no growth, -100 = all killed)
Details in all cases: 10 µM

Test [1] concerns T-47D breast.
The subject of test [2] is BT-549 breast.
Test [3] deals with MDA-MB-435 melanoma.
Test [4] deals with SW-620 colon.
The subject of test [5] is MCF7 breast.
The test system of test [6] is HCT-116 colon.
In test [7] the test system is HCC-2998 colon.
The subject of test [8] is KM12 colon.

This is part of a sample that, as a whole, favours compounds with a hit. Of some 83,000 tested, about 20% had one in any assay.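 Note: values are percent growth. 100 is the growth of untreated cells, values between 100 and 0 indicate rising inhibition; between -100 and 0 indicates cell death.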 Unmarked numbers belong to inactive results. Active and inactive are the calls of the source. The calls were made as follows: active = growth percent below 10; inactive = the rest.

With `CNC(=O)c1cc(Oc2ccc3c(c2)sc2nc(-c4ccc(NC(=O)Nc5ccc(Cl)c(C(F)(F)F)c5)cc4)cn23)ccn1`, the growth in test [1] is 19.4%; in test [2] it was 75.7%; in test [3], 91.1%; in test [4] it was 103%; in test [5], 82.6%; in test [6], 73.2%. In addition, the growth in test [7] was 102%; in test [8] it was 83.5%.

On to `CC(=O)Nc1cc2c(cc1Cl)Cc1cc(Cl)ccc1-2`, for which the growth is 29.2% in test [1]; 99.2% in test [2]; 98.4% in test [3]; 97.5% in test [4]; 40.1% in test [5]; 99.3% in test [6]. Moreover, the growth is 65.6% in test [7] and 87.4% in test [8].

`CCOC(=O)c1cc(C(=O)c2ccc(OC)c(OC)c2)n2c1ccc1ccc3cccnc3c12`: the growth is 47.5% in test [1]; 33% in test [2]; -25.6% (active) in test [3]; 12.8% in test [4]; 21.8% in test [5]; 27.2% in test [6]. Further, the growth in test [7] is 65.7%; in test [8] it was 28.8%.

`CCOc1ccccc1/C=N/N1CCCCCC1`: the growth was 99.1% in test [1]; 103% in test [2]; 114% in test [3]; 96.1% in test [4]; 79.2% in test [5]; 100% in test [6]. Further, the growth was 93.5% in test [7] and 106% in test [8].

With `Cc1nc2n(c(=O)c1CCN1CCC(c3noc4cc(F)ccc34)CC1)CCC[C@@H]2O`, the growth in test [1] was 84.1%; in test [2], 99.4%; in test [3], 98.8%; in test [4], 101%; in test [5], 84.7%; in test [6], 99.5%. The growth is 109% in test [7] and 99.9% in test [8].

`CCNCC(=O)Nc1ccc(C(=O)OCC)cc1`: the growth in test [1] is 92.9%; in test [2] it was 102%; in test [3], 102%; in test [4], 97.2%; in test [5], 99.6%; in test [6] it was 96%. Besides, the growth in test [7] was 98.7%; in test [8], 95.9%.

`CC(C)(C)OC(=O)N1CCc2c(sc3ncnc(N/N=C/c4ccc(Br)cc4)c23)C1`: the growth in test [1] is 34.2%; in test [2], 74.9%; in test [3] it was -20.4% (active); in test [4], 55%; in test [5] it was 12.6%; in test [6] it was 47.3%. Besides, the growth is 72.1% in test [7] and 46.6% in test [8].

`CSc1ccc(-c2cc(-c3ccc(NC(=O)CCCN4CCCC4)cc3)nc(-c3ccc(NC(=O)CCCN4CCCC4)cc3)c2)cc1`: the growth in test [1] is 102%; in test [2], 77.6%; in test [3], 79.7%; in test [4], 67.6%; in test [5] it was -86.4% (active); in test [6], 80.4%. The growth is 86.3% in test [7] and 24.6% in test [8].

On to `CC(=O)Nc1ccc2c(c1)C(=O)c1cccc(C(=O)O)c1-2`, for which the growth in test [1] is 99.3%; in test [2] it was 117%; in test [3], 102%; in test [4] it was 99.8%; in test [5] it was 105%; in test [6], 105%. Further, the growth in test [7] was 102%; in test [8], 120%.

As to `Oc1ccc(-c2[nH]c3ccccc3c2-c2nc3ccccc3o2)cc1`, the growth is 40% in test [1]; 64.7% in test [2]; 0.478% (active) in test [3]; 40.9% in test [4]; 24.1% in test [5]; 23.7% in test [6]. For the same compound, the values for the growth in test [7] and in test [8] were 58.5% and 21%, respectively.

`CCCc1nc(C(C)(C)O)c(C(=O)O)n1Cc1ccc(-c2ccccc2-c2nn[nH]n2)cc1`: the growth in test [1] is 82.1%; in test [2], 103%; in test [3] it was 106%; in test [4], 98.6%; in test [5] it was 98.9%; in test [6] it was 106%. Also, the values for the growth in test [7] and in test [8] were 110% and 120%, respectively.

In the case of `CC1OC2CC(=O)OC2C2=C1C(=O)c1c(O)c3c(c(O)c1C2=O)C1CC(O)C3(O)C(C)O1` (stereo not drawn), the growth was -21.4% (active) in test [1]; -98.7% (active) in test [2]; -0.0926% (active) in test [3]; -36.4% (active) in test [4]; -71% (active) in test [5]; -91.5% (active) in test [6]. In addition, the growth in test [7] was -28.4% (active); in test [8], -34.7% (active).

With `O=[N+]([O-])c1ccc2ncccc2c1Cl`, the growth is 68.7% in test [1]; 43.6% in test [2]; -36.9% (active) in test [3]; 14.5% in test [4]; 13.4% in test [5]; 5.31% (active) in test [6]. Besides, the results for the growth in test [7] and in test [8] were 106% and -7.28% (active), respectively.

On to `C/C(=C/CCC(C)[C@@H]1CC[C@]2(C)C3=C(CC[C@@]12C)[C@@]1(C)CCC(=O)C(C)(C)[C@@H]1CC3)C(=O)O` (stereo partly drawn), for which the growth is -48.9% (active) in test [1]; -90.8% (active) in test [2]; -75% (active) in test [3]; -85.2% (active) in test [4]; -54.8% (active) in test [5]; -93.1% (active) in test [6]. Moreover, the growth is -85.3% (active) in test [7] and -87.6% (active) in test [8].

Regarding `Cc1cc(=O)n2nnc3cc(C(F)(F)F)ccc3n12`, the growth is 116% in test [1]; 127% in test [2]; 99.4% in test [3]; 118% in test [4]; 120% in test [5]; 103% in test [6]. Further, the figures for the growth in test [7] and in test [8] were 104% and 105%, respectively.

`COc1cc(C(=O)n2nc(-c3cc(OC)c(OC)c(OC)c3)nc2N)cc(OC)c1OC`: the growth is 77.1% in test [1]; 100% in test [2]; 95.8% in test [3]; 99.9% in test [4]; 88.3% in test [5]; 91.1% in test [6]. Further, the growth is 94.9% in test [7] and 102% in test [8].

As to `C=C1CCC2(C#N)[C@H]3[C@H](CC[C@@H]2C)[C@@H](C)C[C@@H](CC(C)(C)NC(=O)CN2CCC2=O)[C@H]13` (stereo partly drawn), the growth was 12.5% in test [1]; 55.3% in test [2]; 57.9% in test [3]; 74.6% in test [4]; 35.2% in test [5]; 39% in test [6]. In addition, the growth was 41.1% in test [7] and 42.7% in test [8].

For `COc1ccc(/C=C/C(=O)C(=O)/C=C/c2ccc(OC)c(OC)c2)cc1OC`, the growth in test [1] was 35.8%; in test [2], 14.8%; in test [3], 12.2%; in test [4] it was 4.43% (active); in test [5], 4.02% (active); in test [6], -74.8% (active). In addition, the growth was 21.9% in test [7] and -4.31% (active) in test [8].

Consider `COc1ccc(-c2n[nH]nc2-c2cc(OC)c3c(c2OC)OCO3)cc1`, for which the growth was 27.9% in test [1]; 16.8% in test [2]; -12.3% (active) in test [3]; 19.4% in test [4]; 27.7% in test [5]; 25.6% in test [6]. Moreover, the growth was 39.6% in test [7] and 31.9% in test [8].

On to `COc1cc(C2CC(c3cc(Cl)c(C)cc3O)=NN2c2ccc(S(N)(=O)=O)cc2)cc(OC)c1OC` (stereo not drawn), for which the growth in test [1] was -1.47% (active); in test [2] it was 30.9%; in test [3], 20.9%; in test [4], 18.8%; in test [5] it was -15.4% (active); in test [6] it was -14.3% (active). Besides, the growth was -20.6% (active) in test [7] and 2.06% (active) in test [8].

In the case of `COc1cc(/C=C/c2cc(/C=C/c3ccc(O)c(OC)c3)nc(N)n2)ccc1O`, the growth in test [1] is 1.57% (active); in test [2] it was -24.4% (active); in test [3], -8.12% (active); in test [4], 1.86% (active); in test [5], 7.59% (active); in test [6] it was 0.331% (active). Also, the growth is 0.932% (active) in test [7] and -29.3% (active) in test [8].

For `Cc1[nH]c2ccccc2c1/C=N/Nc1ncnc2sc3c(c12)CCN(CC(=O)OC(C)(C)C)C3`, the growth in test [1] is 80.7%; in test [2] it was 81.4%; in test [3], 32.3%; in test [4], 60%; in test [5], 65.4%; in test [6], 40.8%. The growth in test [7] was 99.5%; in test [8] it was 76%.

In the case of `CCOC(=O)c1cc(C(=O)c2cc(OC)c(OC)c(OC)c2)n2ncc3ccccc3c12`, the growth in test [1] was 77.1%; in test [2], 70.5%; in test [3], 7.14% (active); in test [4], 35.8%; in test [5], 30.4%; in test [6] it was 50.8%. For the same compound, the growth is 93.2% in test [7] and 39.6% in test [8].

`COc1cc2c(cc1NC(=O)C(F)(F)F)-c1ccc(NC(=O)C(F)(F)F)cc1C2`: the growth was 83.8% in test [1]; 98.7% in test [2]; 99.6% in test [3]; 98.1% in test [4]; 94.2% in test [5]; 97.1% in test [6]. Further, the growth was 105% in test [7] and 97.3% in test [8].

For `Cc1ccc(Cl)cc1NC(=O)CCl`, the growth in test [1] is 77.6%; in test [2] it was 57.2%; in test [3] it was 83.1%; in test [4], 73.7%; in test [5], 67.8%; in test [6], 62.9%. The values for the growth in test [7] and in test [8] were 114% and 96.1%, respectively.

`COc1ccc(-c2cc(-c3ccc(OC)c(OC)c3)nc(SCCCC(=O)NO)n2)cc1`: the growth in test [1] is 4.26% (active); in test [2], 8.08% (active); in test [3], 1.23% (active); in test [4], 2.56% (active); in test [5], -22% (active); in test [6], 0.272% (active). For the same compound, the growth in test [7] is -15.7% (active); in test [8], 15.7%.

Turning to `O=C(CNc1nnc(-c2cccnc2SCc2ccccc2)s1)Nc1nc(Cl)cc(Cl)n1`, the growth was 79.3% in test [1]; 100% in test [2]; 114% in test [3]; 117% in test [4]; 89.1% in test [5]; 106% in test [6]. Further, the growth in test [7] was 122%; in test [8], 97.9%.

`O=C1CCn2c1c(O)c1ccccc1c2=O`: the growth in test [1] is 94.5%; in test [2], 113%; in test [3], 99.5%; in test [4], 101%; in test [5], 94.8%; in test [6], 107%. Besides, the growth in test [7] and in test [8] was 109% in each case.

In the case of `O=[N+]([O-])c1cccc(/C=N/NC(=S)NC23CC4CC(CC(C4)C2)C3)c1`, the growth in test [1] is 88.7%; in test [2], 100%; in test [3] it was 84.8%; in test [4], 88.5%; in test [5], 66.9%; in test [6], 61.1%. For the same compound, the growth in test [7] is 103%; in test [8], 95.2%.

Turning to `CN(C)CCOc1cccc(-c2nc3sccn3c2-c2ccnc(S(C)(=O)=O)n2)c1`, the growth in test [1] was 74.7%; in test [2], 104%; in test [3], 96.8%; in test [4], 91.7%; in test [5], 88.3%; in test [6] it was 92.6%. The growth in test [7] is 106%; in test [8], 102%.

As to `COc1cc2cc(Oc3ccc(NC(=O)Nc4ccc(C(F)(F)F)cc4)cc3)c(C)nc2cc1OC`, the growth is 57.5% in test [1]; 113% in test [2]; 80.3% in test [3]; 75.3% in test [4]; 84.3% in test [5]; 47.2% in test [6]. For the same compound, the figures for the growth in test [7] and in test [8] were 94.8% and 64.4%, respectively.
